Laboratory results: the supplement of paper PMC10849652
About 8,800 targets were measured; listed, in parts, are those with a hit and a random draw of the rest. About 0.5% of all pairs of compound and target were hits.

Columns and labels:
Assay in all cases: log2 fold change, soluble protein after heating vs DMSO (PISA); higher = thermal stabilisation; K562 lysate, 10 uM; active = over 0.2 and 3.5 SD of the protein, either way, in both replicates (recomputed)
alvocidib = compound: CN1CC[C@H](c2c(O)cc(O)c3c(=O)cc(-c4ccccc4Cl)oc23)[C@H](O)C1 [alvocidib]
In short: (§1)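 K562 pellets were dounce-homogenised in PBS pH 7.4 containing 1 mM MgCl2, and the crude extract, at 1 mg/mL protein, was exposed to 10 μM compound for 30 min. Aliquots were heated for 3 min across 48°C-58°C, pooled, brought to 0.5% NP-40 at 4°C and spun at 21,000xg for 90 min, with the supernatant taken as soluble protein. TMTpro 16plex LC-MS/MS with equalised channel sums quantified that protein. Values are log-two fold changes in thermal stability relative to solvent controls, taken from duplicates.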

Tubastatin A = compound: CN1CCc2c(c3ccccc3n2Cc2ccc(C(=O)NO)cc2)C1 [Tubastatin A]
In short: as §1

[1] = compound: CNC(=O)C1=CC=CC=C1NC2=NC(=NC=C2Cl)NC3=C(C=C(C=C3)N4CCOCC4)OC
In short: as §1

defactinib = compound: CNC(=O)c1ccc(Nc2ncc(C(F)(F)F)c(NCc3nccnc3N(C)S(C)(=O)=O)n2)cc1 [defactinib]
In short: as §1

[2] = compound: CNc1nc(-c2ccc3c(N)n[nH]c3c2)cc(N2C[C@@H](C(=O)NC3CCCCC3)CC[C@H]2C)n1
In short: as §1

encorafenib = compound: COC(=O)N[C@@H](C)CNc1nccc(-c2cn(C(C)C)nc2-c2cc(Cl)cc(NS(C)(=O)=O)c2F)n1 [encorafenib]
In short: as §1

[3] = compound: COC(=O)[C@H](CCSC)NC(=O)C1=C(C=C(C=C1)NC[C@H](CS)N)C2=CC=CC=C2
In short: as §1

alisertib = compound: COc1cc(Nc2ncc3c(n2)-c2ccc(Cl)cc2C(c2c(F)cccc2OC)=NC3)ccc1C(=O)O [alisertib]
In short: as §1

[4] = compound: COc1cc2nc(-c3cc(F)ccc3O)nc(N[C@@H]3CNC[C@H]3C(C)(C)O)c2cc1OC
In short: as §1

gefitinib = compound: COc1cc2ncnc(Nc3ccc(F)c(Cl)c3)c2cc1OCCCN1CCOCC1 [gefitinib]
In short: as §1

Measured: log2 fold change

SLC39A11 (UniProt Q8N1S5)
Sequence of UniProt Q8N1S5 (Q8N1S5 whole entry, looked up): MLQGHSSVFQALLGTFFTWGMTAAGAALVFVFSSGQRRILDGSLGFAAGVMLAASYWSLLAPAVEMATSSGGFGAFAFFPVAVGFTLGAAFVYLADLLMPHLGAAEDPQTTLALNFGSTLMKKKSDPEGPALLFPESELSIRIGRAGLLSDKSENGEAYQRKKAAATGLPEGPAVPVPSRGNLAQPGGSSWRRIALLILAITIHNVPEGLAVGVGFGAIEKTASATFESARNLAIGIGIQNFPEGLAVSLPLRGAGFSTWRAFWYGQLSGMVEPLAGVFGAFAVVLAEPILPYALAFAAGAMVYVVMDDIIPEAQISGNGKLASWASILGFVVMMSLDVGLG
inactive: alvocidib -0.02 | Tubastatin A -0.065 | [1] 0.107 | defactinib 0.338 | [2] -0.111 | encorafenib -0.059 | [3] -0.23 | alisertib -0.047 | [4] 0.097 | gefitinib 0.059

SND1 (UniProt Q7KZF4)
inactive: alvocidib 0.009 | Tubastatin A -0.121 | [1] 0.015 | defactinib 0.019 | [2] -0.019 | encorafenib -0.019 | [3] 0.195 | alisertib 0.026 | [4] -0.004 | gefitinib -0.017

SQLE (UniProt Q14534)
inactive: alvocidib 0.003 | [1] 0.018 | defactinib -0.009 | [2] -0.022 | encorafenib 0.002 | alisertib 0.059 | [4] -0.015 | gefitinib -0.045
active: Tubastatin A 0.377 | [3] 0.437

SMG1 (UniProt Q96Q15)
inactive: alvocidib 0.022 | Tubastatin A -0.05 | [1] 0.01 | defactinib 0.033 | [2] -0.046 | encorafenib 0.016 | [3] 0 | alisertib -0.02 | [4] -0.013 | gefitinib 0.012

SLC38A10 (UniProt Q9HBR0)
Sequence of UniProt Q9HBR0 (Q9HBR0 whole entry, looked up): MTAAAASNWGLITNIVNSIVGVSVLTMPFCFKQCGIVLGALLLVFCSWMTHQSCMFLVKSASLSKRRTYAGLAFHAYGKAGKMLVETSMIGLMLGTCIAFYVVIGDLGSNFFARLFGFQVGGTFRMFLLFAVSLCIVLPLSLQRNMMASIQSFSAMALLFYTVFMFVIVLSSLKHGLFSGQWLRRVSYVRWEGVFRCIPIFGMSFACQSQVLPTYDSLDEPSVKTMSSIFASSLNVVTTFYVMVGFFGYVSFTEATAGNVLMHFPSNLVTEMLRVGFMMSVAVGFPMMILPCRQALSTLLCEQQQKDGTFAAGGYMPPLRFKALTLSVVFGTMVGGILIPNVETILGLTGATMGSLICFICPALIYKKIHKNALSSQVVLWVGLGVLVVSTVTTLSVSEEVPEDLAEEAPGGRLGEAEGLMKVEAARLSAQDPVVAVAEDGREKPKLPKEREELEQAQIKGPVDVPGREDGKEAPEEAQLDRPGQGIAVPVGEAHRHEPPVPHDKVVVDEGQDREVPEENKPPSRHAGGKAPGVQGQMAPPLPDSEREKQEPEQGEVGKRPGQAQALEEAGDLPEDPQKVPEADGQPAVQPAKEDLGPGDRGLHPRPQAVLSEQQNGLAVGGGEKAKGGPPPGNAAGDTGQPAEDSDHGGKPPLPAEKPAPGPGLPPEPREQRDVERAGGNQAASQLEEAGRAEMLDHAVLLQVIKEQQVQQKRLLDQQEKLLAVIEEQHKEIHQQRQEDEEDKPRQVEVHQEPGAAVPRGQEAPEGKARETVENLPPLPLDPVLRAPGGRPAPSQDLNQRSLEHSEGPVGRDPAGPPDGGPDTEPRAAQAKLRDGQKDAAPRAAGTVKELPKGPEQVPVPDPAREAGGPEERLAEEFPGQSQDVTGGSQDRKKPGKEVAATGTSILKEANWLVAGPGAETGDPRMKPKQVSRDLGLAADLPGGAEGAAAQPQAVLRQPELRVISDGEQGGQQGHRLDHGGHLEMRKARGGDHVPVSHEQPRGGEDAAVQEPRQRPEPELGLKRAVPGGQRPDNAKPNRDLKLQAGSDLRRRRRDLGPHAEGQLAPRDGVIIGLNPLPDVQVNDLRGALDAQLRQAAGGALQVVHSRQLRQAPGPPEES
inactive: alvocidib -0.036 | Tubastatin A 0.074 | [1] -0.015 | defactinib 0.023 | [2] 0.04 | encorafenib 0.037 | [3] -0.06 | alisertib -0.032 | [4] 0.032 | gefitinib -0.046

SMC4 (UniProt Q9NTJ3)
Sequence of UniProt Q9NTJ3 (Q9NTJ3 whole entry, looked up): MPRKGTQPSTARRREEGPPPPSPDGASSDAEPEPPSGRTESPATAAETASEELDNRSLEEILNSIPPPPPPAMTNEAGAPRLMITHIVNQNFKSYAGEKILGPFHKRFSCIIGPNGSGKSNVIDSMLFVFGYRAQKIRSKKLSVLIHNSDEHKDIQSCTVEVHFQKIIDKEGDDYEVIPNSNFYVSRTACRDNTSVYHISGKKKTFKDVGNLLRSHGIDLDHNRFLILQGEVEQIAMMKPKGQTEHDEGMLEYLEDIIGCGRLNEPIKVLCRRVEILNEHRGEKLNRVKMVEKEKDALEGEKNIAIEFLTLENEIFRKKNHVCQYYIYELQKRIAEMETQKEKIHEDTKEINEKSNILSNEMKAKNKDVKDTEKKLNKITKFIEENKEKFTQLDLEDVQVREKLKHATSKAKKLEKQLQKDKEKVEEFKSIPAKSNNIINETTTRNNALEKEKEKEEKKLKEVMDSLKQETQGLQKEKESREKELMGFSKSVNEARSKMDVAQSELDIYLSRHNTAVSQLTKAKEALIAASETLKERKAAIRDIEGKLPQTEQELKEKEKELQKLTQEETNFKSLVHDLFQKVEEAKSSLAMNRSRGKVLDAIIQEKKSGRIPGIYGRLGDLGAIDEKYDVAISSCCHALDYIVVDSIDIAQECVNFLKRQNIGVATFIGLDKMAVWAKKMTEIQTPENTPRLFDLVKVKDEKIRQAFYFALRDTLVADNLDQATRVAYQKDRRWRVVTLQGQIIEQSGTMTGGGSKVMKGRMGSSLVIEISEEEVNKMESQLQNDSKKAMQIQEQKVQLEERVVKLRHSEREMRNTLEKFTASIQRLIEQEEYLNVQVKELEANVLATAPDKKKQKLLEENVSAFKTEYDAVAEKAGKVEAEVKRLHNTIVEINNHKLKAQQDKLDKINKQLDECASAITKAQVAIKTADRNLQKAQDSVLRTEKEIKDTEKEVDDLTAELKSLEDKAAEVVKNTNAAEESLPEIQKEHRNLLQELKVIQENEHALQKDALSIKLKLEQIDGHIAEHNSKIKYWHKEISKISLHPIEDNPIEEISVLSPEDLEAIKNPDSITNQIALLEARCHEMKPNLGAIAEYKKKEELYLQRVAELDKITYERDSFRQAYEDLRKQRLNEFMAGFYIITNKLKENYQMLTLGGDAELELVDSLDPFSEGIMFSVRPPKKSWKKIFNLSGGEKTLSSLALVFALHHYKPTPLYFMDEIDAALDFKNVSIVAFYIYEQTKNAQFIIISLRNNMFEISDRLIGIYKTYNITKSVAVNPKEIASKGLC
inactive: alvocidib 0.03 | Tubastatin A -0.079 | [1] -0.006 | defactinib -0.003 | [2] -0.008 | encorafenib 0.004 | [3] 0.024 | alisertib 0.001 | [4] 0 | gefitinib -0.024

SPNS1 (UniProt Q9H2V7)
Sequence of UniProt Q9H2V7 (Q9H2V7 whole entry, looked up): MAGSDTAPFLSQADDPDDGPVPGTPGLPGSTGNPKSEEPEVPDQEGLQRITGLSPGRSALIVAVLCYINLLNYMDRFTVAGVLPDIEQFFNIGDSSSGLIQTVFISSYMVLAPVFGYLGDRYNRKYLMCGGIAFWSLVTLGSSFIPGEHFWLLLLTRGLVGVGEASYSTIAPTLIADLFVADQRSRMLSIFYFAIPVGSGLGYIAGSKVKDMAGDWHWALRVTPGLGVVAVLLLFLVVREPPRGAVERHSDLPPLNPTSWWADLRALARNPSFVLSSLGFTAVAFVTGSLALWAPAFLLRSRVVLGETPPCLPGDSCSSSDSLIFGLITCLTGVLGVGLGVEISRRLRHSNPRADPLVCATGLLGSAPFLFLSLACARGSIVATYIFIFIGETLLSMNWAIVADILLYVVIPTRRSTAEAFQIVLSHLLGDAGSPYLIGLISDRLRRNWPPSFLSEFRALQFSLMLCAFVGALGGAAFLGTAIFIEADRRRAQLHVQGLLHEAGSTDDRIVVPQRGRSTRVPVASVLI
inactive: alvocidib -0.118 | Tubastatin A 0.034 | [1] 0.06 | defactinib 0.095 | [2] -0.03 | encorafenib 0.019 | [3] -0.031 | alisertib 0.047 | [4] 0.019 | gefitinib -0.015

SLC19A1 (UniProt P41440)
inactive: alvocidib -0.106 | Tubastatin A 0.047 | [1] 0.025 | defactinib 0.01 | [2] 0.037 | encorafenib 0.011 | [3] -0.018 | alisertib -0.005 | [4] 0.039 | gefitinib 0.026

STAU1 (UniProt O95793)
Sequence of UniProt O95793 (O95793 whole entry, looked up): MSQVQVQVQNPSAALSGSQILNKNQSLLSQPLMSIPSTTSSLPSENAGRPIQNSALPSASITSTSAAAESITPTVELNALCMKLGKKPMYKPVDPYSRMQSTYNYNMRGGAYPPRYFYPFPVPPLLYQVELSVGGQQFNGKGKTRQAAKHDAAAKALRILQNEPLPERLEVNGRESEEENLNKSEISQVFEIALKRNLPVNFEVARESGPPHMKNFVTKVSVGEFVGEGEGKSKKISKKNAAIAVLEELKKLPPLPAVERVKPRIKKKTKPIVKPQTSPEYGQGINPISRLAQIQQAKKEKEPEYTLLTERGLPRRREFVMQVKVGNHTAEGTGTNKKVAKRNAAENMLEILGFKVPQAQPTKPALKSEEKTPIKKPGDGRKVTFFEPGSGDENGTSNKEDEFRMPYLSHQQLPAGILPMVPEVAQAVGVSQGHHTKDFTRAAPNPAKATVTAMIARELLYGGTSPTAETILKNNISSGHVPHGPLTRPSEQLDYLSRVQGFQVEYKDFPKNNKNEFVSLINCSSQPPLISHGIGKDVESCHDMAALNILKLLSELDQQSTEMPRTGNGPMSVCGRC
inactive: alvocidib 0.062 | Tubastatin A -0.06 | [1] 0.051 | defactinib 0.027 | [2] -0.04 | encorafenib 0.078 | [3] -0.009 | alisertib 0.072 | [4] -0.007 | gefitinib 0.012

SPATA5 (UniProt Q8NB90)
inactive: alvocidib 0.033 | Tubastatin A -0.101 | [1] 0.007 | defactinib 0.029 | [2] 0.085 | encorafenib 0.04 | [3] 0.008 | alisertib 0.025 | [4] 0.004 | gefitinib -0.024

SPHK1 isoform 2 (UniProt Q9NYA1)
inactive: alvocidib 0.023 | Tubastatin A -0.114 | [1] 0.046 | defactinib 0.076 | [2] -0.175 | encorafenib 0.018 | [3] 0.006 | alisertib 0.045 | [4] 0.022 | gefitinib 0.069

SSU72 (UniProt Q9NP77)
Sequence of UniProt Q9NP77 (Q9NP77 whole entry, looked up): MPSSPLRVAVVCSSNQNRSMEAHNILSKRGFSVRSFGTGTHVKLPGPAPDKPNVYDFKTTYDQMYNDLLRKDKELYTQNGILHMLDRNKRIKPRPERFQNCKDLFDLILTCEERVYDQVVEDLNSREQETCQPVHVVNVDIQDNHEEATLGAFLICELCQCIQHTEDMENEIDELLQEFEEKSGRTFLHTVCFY
inactive: alvocidib -0.127 | Tubastatin A -0.05 | [1] -0.035 | defactinib -0.026 | [2] -0.032 | encorafenib -0.04 | [3] 0.183 | alisertib -0.016 | [4] -0.013 | gefitinib -0.004

SLC38A1 (UniProt Q9H2H9)
inactive: alvocidib -0.111 | Tubastatin A 0.022 | [1] -0.026 | defactinib -0.016 | [2] -0.054 | encorafenib 0.019 | [3] -0.045 | alisertib -0.021 | [4] 0.011 | gefitinib 0.073

TARBP1 (UniProt Q13395)
inactive: alvocidib 0.009 | Tubastatin A -0.118 | [1] -0.066 | defactinib -0.034 | [2] 0.047 | encorafenib 0.073 | [3] -0.236 | alisertib 0.018 | [4] -0.004 | gefitinib 0.011

SLC40A1 (UniProt Q9NP59)
inactive: alvocidib 0.002 | Tubastatin A 0.145 | [1] -0.05 | defactinib 0.087 | [2] -0.029 | encorafenib 0.013 | [3] -0.072 | alisertib 0.018 | [4] 0.039 | gefitinib -0.01

SNRPF (UniProt P62306)
Sequence of UniProt P62306 (P62306 whole entry, looked up): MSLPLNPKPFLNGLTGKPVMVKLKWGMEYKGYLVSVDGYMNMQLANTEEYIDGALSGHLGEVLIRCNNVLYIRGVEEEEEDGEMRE
inactive: alvocidib -0.119 | Tubastatin A -0.028 | [1] -0.02 | defactinib 0.014 | [2] -0.034 | encorafenib 0.021 | [3] 0.014 | alisertib -0.03 | [4] 0.022 | gefitinib 0.084

SSB (UniProt P05455)
Sequence of UniProt P05455 (P05455 whole entry, looked up): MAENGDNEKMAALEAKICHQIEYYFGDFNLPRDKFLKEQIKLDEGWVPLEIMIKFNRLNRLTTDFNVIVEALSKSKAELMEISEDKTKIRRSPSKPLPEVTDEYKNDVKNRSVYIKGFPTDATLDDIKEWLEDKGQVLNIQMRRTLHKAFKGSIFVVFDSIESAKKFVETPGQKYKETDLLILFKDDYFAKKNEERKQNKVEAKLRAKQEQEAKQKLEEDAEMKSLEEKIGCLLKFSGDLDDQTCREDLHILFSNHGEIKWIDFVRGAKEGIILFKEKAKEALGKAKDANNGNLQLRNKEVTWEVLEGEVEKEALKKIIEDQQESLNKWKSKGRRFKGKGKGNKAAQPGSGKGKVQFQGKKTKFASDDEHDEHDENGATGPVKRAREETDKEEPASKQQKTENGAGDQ
inactive: alvocidib 0.057 | Tubastatin A 0.018 | [1] -0.02 | defactinib -0.019 | [2] -0.015 | encorafenib -0.029 | [3] 0.022 | alisertib -0.003 | [4] 0.002 | gefitinib -0.008

SUZ12 (UniProt Q15022)
inactive: alvocidib -0.004 | Tubastatin A -0.012 | [1] 0.009 | defactinib 0.049 | [2] 0.027 | encorafenib 0 | [3] 0.101 | alisertib -0.057 | [4] -0.062 | gefitinib 0.062

SMG5 (UniProt Q9UPR3)
inactive: alvocidib 0.086 | Tubastatin A -0.075 | [1] 0.014 | defactinib 0.04 | [2] -0.037 | encorafenib 0.067 | [3] 0.058 | alisertib 0.04 | [4] 0.004 | gefitinib 0.028

SHCBP1 (UniProt Q8NEM2)
inactive: alvocidib 0.001 | Tubastatin A -0.122 | [1] -0.043 | defactinib 0.012 | [2] -0.084 | encorafenib 0.049 | [3] -0.003 | alisertib 0.088 | [4] -0.015 | gefitinib 0.055

SLC25A36 (UniProt Q96CQ1)
Sequence of UniProt Q96CQ1 (Q96CQ1 whole entry, looked up): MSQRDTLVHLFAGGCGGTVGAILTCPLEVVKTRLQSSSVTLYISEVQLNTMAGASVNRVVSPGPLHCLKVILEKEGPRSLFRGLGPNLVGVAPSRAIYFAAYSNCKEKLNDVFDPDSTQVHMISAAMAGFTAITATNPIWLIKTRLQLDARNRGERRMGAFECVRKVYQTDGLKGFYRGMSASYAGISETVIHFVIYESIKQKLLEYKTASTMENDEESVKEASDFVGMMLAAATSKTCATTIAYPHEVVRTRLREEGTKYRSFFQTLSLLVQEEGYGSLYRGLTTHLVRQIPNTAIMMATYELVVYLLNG
inactive: alvocidib 0.024 | Tubastatin A -0.047 | [1] 0.048 | defactinib 0.068 | [2] 0.029 | encorafenib 0.041 | [3] 0 | alisertib 0.04 | [4] 0.049 | gefitinib 0.025

TANK (UniProt Q92844)
active: [3] -0.309
inactive: alvocidib 0.066 | Tubastatin A -0.043 | [1] 0.25 | defactinib 0.044 | [2] 0.068 | encorafenib -0.006 | alisertib -0.006 | [4] -0.024 | gefitinib -0.047

SPATA5L1 (UniProt Q9BVQ7)
inactive: alvocidib 0.022 | Tubastatin A -0.16 | [1] 0.019 | defactinib 0.036 | [2] 0.23 | encorafenib 0 | [3] -0.061 | alisertib 0.024 | [4] -0.052 | gefitinib -0.013

SKP2 (UniProt Q13309)
inactive: alvocidib -0.048 | Tubastatin A -0.077 | [1] 0.044 | defactinib 0.189 | [2] 0.03 | encorafenib -0.053 | [3] 0.085 | alisertib 0.01 | [4] 0.173 | gefitinib 0.058

SMC3 (UniProt Q9UQE7)
inactive: alvocidib -0.009 | Tubastatin A 0.006 | [1] 0.003 | defactinib 0.002 | [2] -0.036 | encorafenib -0.007 | [3] 0.002 | alisertib 0.005 | [4] -0.013 | gefitinib -0.005

SNRPD2 (UniProt P62316)
Sequence of UniProt P62316 (P62316 whole entry, looked up): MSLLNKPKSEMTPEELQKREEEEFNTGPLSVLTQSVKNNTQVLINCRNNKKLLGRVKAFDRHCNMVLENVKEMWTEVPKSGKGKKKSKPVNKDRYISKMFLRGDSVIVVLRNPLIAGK
inactive: alvocidib -0.054 | Tubastatin A 0.027 | [1] -0.003 | defactinib -0.019 | [2] 0.021 | encorafenib 0.005 | [3] -0.027 | alisertib 0.014 | [4] 0.029 | gefitinib -0.02

SLC30A9 (UniProt Q6PML9)
inactive: alvocidib 0 | Tubastatin A 0.022 | [1] 0.002 | defactinib 0.064 | [2] 0.023 | encorafenib 0.032 | [3] 0.05 | alisertib -0.008 | [4] -0.079 | gefitinib -0.01

SHKBP1 (UniProt Q8TBC3)
active: [3] 0.274
inactive: alvocidib -0.038 | Tubastatin A -0.018 | [1] -0.002 | defactinib 0.115 | [2] 0.046 | encorafenib -0.05 | alisertib 0.019 | [4] 0.001 | gefitinib 0.023
